Cycloheximide cs: affects cycloheximide protein synthesis inhibition readout, counter-screen; AID 2314; max response, %; cell reporter, cycloheximide protein synthesis inhibition counterscreen; 300,000 tested, 12% active; in the data active means max response mostly above about 13%, no sharp cut-off; inactive means mostly below about 14%; further: read at 38.3 µM for the half of the compounds with a filed dose; 0% is about no effect
SARS PLP yeast: inhibitors of SARS-CoV papain-like protease in yeast; S. cerevisiae expressing SARS-CoV PLpro, growth rescue; Potency, µM (series often up to 32.9 µM), inactives show top-dose activity, positive = growth rescue, usual class: activators; 330,000 tested, 0.19% active; AID 485353; further: potency means the concentration at half of the fitted maximal effect; 0% is about no effect; nearly all actives have a fitted effect of over 55% in size
Pf growth 48h: P. falciparum growth inhibition at 48 hours (one generation). P. falciparum luciferase growth in erythrocytes, 48 h. Potency, µM (doses to about 28.7 µM), for the others: top-dose activity change, negative = inhibition, actives largely listed as inhibitors. 310,000 tested, 5.9% active. AID 504832; active means well fitted inhibition curve with a large enough effect; inconclusive means small, poorly fitted or top-dose-only effect, or another doubt; inactive means no such curve, though single readings can be large or run the other way; further: potency means the concentration at half of the fitted maximal effect; on the % scale 0 is the no-effect control and ±100 the full control effect
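Compounds are pin-transferred into medium, infected erythrocytes (2% hematocrit, 0.1% parasitemia final) are added, and plates sit one parasite generation at 37 C in 5% CO2. Detection reagent is then added and luminescence measured.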
Shiga toxin inh: inhibitors of Shiga toxin in Vero cells; Vero cells, Shiga toxin protein synthesis inhibition reporter; inhibition, % at 38.7 µM; 290,000 tested, 9.2% active; AID 2315; in the data active means inhibition mostly above about 28%, no sharp cut-off; inactive means mostly below about 43%; further: 0% is about no effect
NS1 inh: inhibitors of influenza NS1 protein function; AID 2326; Potency, µM (doses to about 46.1 µM), inactives show at the top dose activity, positive = more growth; 270,000 tested, 0.4% active; further: potency means the concentration at half of the fitted maximal effect; actives are rising curves; nearly all actives have a fitted effect of over 50% in size
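Recovery from NS1-induced slow growth read by OD600 in budding yeast switched to galactose assay medium (pH 6.0, -URA) at 1:100 dilution. Compound 23 nl per well; the matching strain lacking NS1 serves as control.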
Pf growth 96h: P. falciparum growth inhibition at 96 hour, primary screen for plastid delayed-death inhibitors. P. falciparum luciferase reporter growth, 96 h. Potency, µM (top dose mostly 28.7 µM), for the others: at the highest dose activity change, negative = inhibition, hits mostly inhibitors. 320,000 tested, 6.9% active; active means well fitted inhibition curve with a large enough effect; inconclusive means small, poorly fitted or top-dose-only effect, or another doubt; inactive means no such curve, though single readings can be large or run the other way; further: potency means the concentration at half of the fitted maximal effect; on the % scale 0 is the no-effect control and ±100 the full control effect
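Erythrocytes infected with luciferase-expressing P. falciparum were dispensed at 2% hematocrit and 0.05% parasitemia (final), then incubated with compounds 96 hours at 37 C in 5% CO2. Luminescence after detection reagent addition reported growth.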
The depositor's hits bear a star; i = inactive; ? = inconclusive; . = no result given; [ ] = another dose, or the depositor's remark. In the library only some 21% were active in any assay of this set; here they are far more common. Unless noted, the call rests on the fitted dose curve.

SMILES	Cycloheximide cs	SARS PLP yeast	Pf growth 48h	Shiga toxin inh	NS1 inh	Pf growth 96h
COc1cccc(/C=C2\SC(=S)N(CCCC(=O)N3CCCCC3CCO)C2=O)c1 (stereo not drawn)	0.8	-4.5%	?	1.1	-34.1%	3.7µM*
O=C(CN1CCN(S(=O)(=O)/C=C/c2ccccc2)CC1)Nc1ccccc1N1CCOCC1	-0.8	-4.7%	?	-6.3	-7.5%	3.7µM*
N/C(=N\NC(=O)c1cccs1)c1cc2cc(Cl)ccc2oc1=O	36.0*	0.0%	31.7%	48.8*	7.5%	46.2%
CC(C)(C)C(=O)N1CCN(C(c2ccccc2)c2ccccc2)CC1	-4.9	-3.2%	11.7µM*	6.0	-9.0%	10.4µM*
CC(=O)N1N=C(c2ccc(C)c([N+](=O)[O-])c2)OC1(C)C	7.4	-2.4%	9.28µM*	-1.8	-5.2%	?
CCSc1cnn(-c2ccccc2)c(=O)c1SCC	1.3	-3.0%	.	11.1	-6.1%	27.1%
COc1cc(NC(=S)N2CCN(C(=O)C3CCCO3)CC2)c(OC)cc1Cl (stereo not drawn)	-3.0	0.0%	7.5%	-7.6	7.4%	?
Cc1cc(Br)ccc1SCC(=O)OCC(=O)Nc1ccccc1C#N	-3.2	-9.4%	13.8%	-3.6	-7.4%	26.0%
Nc1nc2ccccc2n1/N=C/c1ccc(Br)cc1	42.6*	-13.5%	-77.2%	92.9*	-14.9%	10.4µM*
COc1ccc(NC(=O)Nc2ccccc2OC)cc1	40.5*	-20.6%	132.8%	60.8*	-46.5%	.
Cc1cc(C)cc(C(=O)NCC(=O)NCCc2c[nH]c3ccccc23)c1	13.0	0.3%	-28.7%	3.2	4.1%	2.7%
CCN1CCCc2cc(CN(CCN3CCOCC3)C(=O)Nc3ccc(C)c(C)c3)ccc21	1.0	1.6%	.	-1.2	-8.9%	?
Cc1[nH]c2ccc(Br)cc2c(=S)c1C/C=C/Cl	-3.0	-0.8%	?	12.3	-0.8%	8.28µM*
CCC(=O)N1CCc2cc(S(=O)(=O)NCCN3CCC(C)CC3)ccc21	-0.4	8.1%	.	-6.7	?	1.65µM*
Cc1cccc(NC(=O)c2sc(C)nc2C)c1	49.8*	-10.5%	215.6%	84.1*	23.8%	212.3%
N#Cc1nc(-c2cccs2)oc1NCC1CCCO1 (stereo not drawn)	9.3*	-6.6%	1.4%	11.2	-6.3%	3.1%
O=C(c1nnc(-c2ccccc2)o1)C1CC1	37.0*	1.6%	7.9%	97.4*	.	33.8%
CC(Sc1nnnn1-c1ccc(Cl)cc1)C(=O)NCC(=O)Nc1ccc(F)c(F)c1F (stereo not drawn)	10.9	-4.4%	-17.4%	11.8	14.8%	22.4%
O=C(CCl)N(c1ccccc1)c1ccccc1	-5.0	0.1%	1.65µM*	-21.9	2.3%	4.15µM*
CCC1CCCCN1C(=O)COc1ccc(F)cc1 (stereo not drawn)	0.5	0.4%	1.4%	-7.5	-2.1%	116.5%
COc1ccc(CN2C(=O)Cc3c2nc(N)c2c(N)nc(N4CCCCC4)c(C#N)c32)cc1	-1.9	10.0%	?	13.5	17.8%	?
COc1ccccc1C(CNC(=O)c1ccc(NS(=O)(=O)c2ccc(F)c(C)c2)cc1)N1CCCC1 (stereo not drawn)	.	7.5%	9.28µM*	.	.	11.7µM*
CCOC(=O)c1c(C)[nH]c(C(=O)NNC(=O)c2ccccc2)c1C	30.7*	3.0%	145.8%	88.8*	4.8%	277.4%
Nc1ccc(-c2nc3ncccc3o2)cc1	33.7*	3.2%	49.9%	30.9*	-29.2%	?
COc1ccc(-c2nc(SCc3ccccc3)n(C(=O)c3ccco3)n2)cc1	26.1*	-2.4%	25.8%	11.1	-1.0%	-11.2%
SMILES	Cycloheximide cs	SARS PLP yeast	Pf growth 48h	Shiga toxin inh	NS1 inh	Pf growth 96h
CC(=O)N1CCc2cc(S(=O)(=O)NCCC(=O)NC3CCCc4ccccc43)ccc21 (stereo not drawn)	2.0	0.1%	11.7µM*	1.5	7.8%	36.5%
O=C(CSc1nnc(-c2ccco2)o1)c1ccc([N+](=O)[O-])cc1	9.3	0.7%	15.0%	-2.5	3.8%	-4.1%
COc1ccc(-c2nc(C#N)c(NCCCN3CCOCC3)o2)cc1	-2.5	?	33.0%	23.5	?	-10.1%
COc1cccc(NC(=O)c2cnc(SC)nc2C)c1	10.3	-1.2%	-14.7%	5.1	-3.2%	53.4%
CC(C)c1ccc(C(=O)N/N=C/c2cccc(Cl)c2Cl)cc1	3.0	2.0%	48.1%	11.4	-13.4%	0.0%
Nn1cnnc1SCC(=O)Nc1ccc2c(c1)OCO2	0.8	-2.7%	4.3%	-9.7	.	22.3%
CC1CCCN(CC(=O)Nc2cc(S(=O)(=O)N3CCOCC3)ccc2N2CCCC2)C1 (stereo not drawn)	.	-4.7%	-24.2%	.	.	?
O=C(CSCc1ccc(Cl)cc1)Nc1ccc2c(c1)OCO2	-0.8	-13.0%	-17.7%	28.0	-12.4%	11.7µM*
CN(Cc1ccccc1)S(=O)(=O)c1ccc(Cl)c(C(=O)NCc2ccc3c(c2)OCO3)c1	-0.8	0.6%	-0.2%	-1.8	27.5%	0.1%
CN(C)S(=O)(=O)c1ccc(C(=O)Nc2ccccc2C(=O)O)cc1	-2.9	-28.9%	-12.1%	9.9	-6.3%	13.1µM*
CCCN1C(=O)c2ccc(C(=O)NC3=NCCS3)cc2C1=O	14.5*	-11.7%	5.5%	41.4	-24.1%	-9.9%
CC(=O)Nc1cccc(C(=O)OCC(=O)NCc2ccc(F)cc2)c1	17.5	-0.4%	13.1µM*	28.0	.	32.5%
O=C(O)/C(=C\c1cccs1)c1ccccc1	-1.6	0.0%	18.8%	-13.0	2.1%	?
CC(NC(=O)Nc1ccc([N+](=O)[O-])cc1)C(c1cccs1)N1CCCC1 (stereo not drawn)	0.9	-21.8%	?	4.1	-9.0%	9.28µM*
COc1cc(S(=O)(=O)N2CCOCC2)cc(C(=O)OCC(=O)NCc2ccco2)c1OC	.	5.3%	-28.6%	.	.	?
Cc1cc(C)cc(C(=O)NC(CC(N)=O)c2ccc(NC3CCCC3)c([N+](=O)[O-])c2)c1 (stereo not drawn)	-1.9	0.9%	16.2%	-9.8	6.1%	30.7%
COc1ccc2[nH]cc(C(=O)CN3CCC(C)CC3)c2c1	34.6*	1.1%	61.1%	76.5*	-6.3%	?
CNC(=S)N1N=C(c2cccs2)CC1c1ccc(F)cc1 (stereo not drawn)	-2.5	2.6%	?	3.2	-2.1%	39.6%
Nc1nnc(-c2ccc(Cl)c(Cl)c2)s1	24.8*	-5.4%	23.7%	21.4	.	4.5%
Cc1ccccc1NC(=O)c1ocnc1C	1.3	-5.6%	1.3%	0.2	5.0%	-19.7%
COc1ccccc1NC(=O)C(C)N1C(=O)C2CCCCC2C1=O (stereo not drawn)	.	2.4%	36.5%	.	.	6.7%
Cc1cc(C)cc(-n2ncc3c2CCCC3NC(=O)c2cc(C)n(C)n2)c1 (stereo not drawn)	21.7*	-12.5%	-20.2%	36.1*	-23.2%	2.2%
COc1ccc(S(=O)(=O)n2[nH]c(=O)c(CCO)c2C)c([N+](=O)[O-])c1	-3.5	0.3%	7.7%	-3.4	3.3%	31.4%[1.15 µM]
CCCCN1c2cc(C)c(O)cc2C(C(=O)OCC)C1C (stereo not drawn)	1.4	0.7%	2.08µM*	-16.8	-6.4%	45.7%
CCc1ccc(N2CSC3=C(C#N)C(c4cccs4)CC(=O)N3C2)cc1 (stereo not drawn)	14.8*	0.2%	25.7%	35.3	-91.1%	.
CC(C)CN(CCCNC(=O)CN1C(=O)COc2ccc(S(=O)(=O)N3CCCCCC3)cc21)CC(C)C	-2.8	?	?	13.2	-3.2%	?

Bioassay records from PubChem BioAssay.
